From PubChem BioAssay (Tox21)
Where “and” joins values, the source holds several entries; their conditions need not be identical. Equal entries are not always repeated. Results filed as inconclusive are left out. Entries that show only a call come without a potency. Where a structure was tested more than once in an assay, its records may differ in their call. Calls of active or inactive are those of the source. Unless noted, calls come from the whole dose curve; as a rule, active = well fitted curve in the direction sought with a large enough effect in the repeat runs; inconclusive = weak or mixed curves; inactive = no such curve, though single readings can be large; an effect the other way counts as inactive or inconclusive.

Experiments:
[1] = target: Retinoic acid receptor RXR-alpha (Homo sapiens) (UniProt P19793); test: qHTS assay to identify small molecule agonists of the RXR signaling pathway (AID 1159527; calls by dose curve; note: nearly all actives have a fitted effect of over 35% in size; note: potency is the fitted concentration of half-maximal effect)
Method in brief: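 Reporter activation is measured as beta-lactamase activity via FRET substrate cleavage (emission 460/530 nm) in HEK 293T cells expressing an RXR-alpha-driven bla construct, following 16 hr compound exposure at 37 C.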

[2] = qHTS assay to identify small molecule agonists of the RXR signaling pathway - cell viability counter screen (AID 1159529); note: series mostly up to about 77 µM; nearly all actives have a fitted effect of over 50% in size
Method in brief: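 Tox21 10K compounds were tested for cytotoxicity against GeneBLAzer RXR-alpha HEK 293T cells grown in 2% charcoal-stripped FBS. Exposure lasted 16 hr at 37 C, 5% CO2; viability read by CellTiter-Glo luminescence.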

[3] = qHTS assay to identify small molecule antagonists of the retinoid acid receptor (RAR) signaling pathway - cell viability counter screen (AID 1159551); note: nearly all actives have a fitted effect of over 35% in size
Method in brief: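 In this counter screen, the RARE-luciferase line C3RL4 was exposed for 6 h at 37 C and 5% CO2 to compounds with retinol at 1 uM final. Cellular ATP, read by luminescence, served as the viability measure.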

[4] = qHTS assay to identify small molecule antagonists of the retinoic acid receptor (RAR) signaling pathway (AID 1159552; note: nearly all actives have a fitted effect of over 50% in size)
Method in brief: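 Overnight-plated C3RL4 reporter cells get compound, then retinol to 1 uM final; plates sit 6 hr at 37 C, 5% CO2. A luciferase reagent is added and light output recorded after 30 min at room temperature.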

[5] = qHTS assay to identify small molecule agonists of the retinoic acid receptor (RAR) signaling pathway (AID 1159553)
Method in brief: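 In this cell-based screen, 1,000 C3RL4 cells per well were cultured overnight, dosed with test chemicals in DMSO for 6 hr, and assessed for RARE luciferase luminescence.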

[6] = qHTS assay to identify small molecule antagonists of the estrogen related receptor (ERR) signaling pathway - cell viability counter screen (AID 1224818); note: series mostly up to about 46 µM
Method in brief: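 Viability of ERR cells, CellTiter-Fluor fluorescence; 17.5 h compound exposure at 37 C, DMSO vehicle; 30 min reagent incubation at 37 C/5% CO2.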

[7] = qHTS assay to identify small molecule antagonists of the estrogen related receptor (ERR) signaling pathway from Tox21 library - cell viability counter screen (AID 1224834); note: nearly all actives have a fitted effect of over 30% in size
Method in brief: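 Counter screen run in ERR cells (2,000 cells/well): cells pre-incubated 6 h, then treated with compounds for 17.5 h at 37 C. Fluorescence was read 30 min after CellTiter-Fluor addition.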

[8] = target: Luciferin 4-monooxygenase (Photinus pyralis) (UniProt P08659); test: qHTS assay to identify small molecule inhibitors of firefly luciferase (AID 1224835); note: series mostly up to about 120 µM; nearly all actives have a fitted effect of over 25% in size
Method in brief: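 Inhibition of purified Photinus luciferase is measured by luminescence. Substrate levels (D-luciferin, ATP) sit at their KM values. Each compound is tested in a concentration series.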

[9] = qHTS assay to identify small molecule agonists of the constitutive androstane receptor (CAR) signaling pathway - cell viability counter screen (AID 1224836); note: series mostly up to about 92 µM; nearly all actives have a fitted effect of over 45% in size
Method in brief: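 Fluorescence from CellTiter-Fluor indicates live cells after 23 h exposure. The human hepatoma line expresses hCAR and a CYP2B6-2.2kb reporter. Incubation medium contains 0.75 uM PK11195 (final).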

[10] = qHTS assay to identify small molecule antagonists of the constitutive androstane receptor (CAR) signaling pathway - cell viability counter screen (AID 1224837); note: series mostly up to about 92 µM; nearly all actives have a fitted effect of over 45% in size
Method in brief: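 CITCO at 50 nM final was added alongside compounds (15 concentrations) to double-stable hCAR/CYP2B6-2.2kb HepG2 cells. Following 23 hr at 37 C, cell viability was quantified by CellTiter-Fluor fluorescence intensity.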

[11] = qHTS assay to identify small molecule antagonists of the estrogen related receptor signaling pathway with the pleiotropic PPARgamma coactivator (PGC) from Tox21 10K library - cell viability counter screen (AID 1224840; active = well fitted cell-killing curve with a large enough effect in the repeat runs, not every such curve was filed as active; note: nearly all actives have a fitted effect of over 40% in size)
Method in brief: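 Readout: fluorescence intensity from CellTiter-Fluor after 30 min at 37 C/5% CO2. Preceded by 17.5 h treatment of PGC/ERR cells with DMSO-dissolved compounds, added 6 h post-seeding.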

[12] = target: Thyrotropin receptor (Homo sapiens) (UniProt P16473); test: qHTS assay to identify small molecule agonists of the thyroid stimulating hormone receptor (TSHR) signaling pathway (AID 1224843; calls by dose curve; note: nearly all actives have a fitted effect of over 45% in size; note: potency is the fitted concentration of half-maximal effect)
Method in brief: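 Agonist activity read as cAMP rise via d2/cryptate HTRF competition, 1 h room-temperature detection, in HEK293 cells expressing TSHR. Fifteen-point titrations, each run in triplicate, with a 30 min room-temperature incubation beforehand.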

[13] = qHTS assay to identify small molecule antagonists of the estrogen related receptor (ERR) signaling pathway (AID 1224819; note: series mostly up to about 46 µM; nearly all actives have a fitted effect of over 50% in size)
Method in brief: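 Seed ERR cells 2,000/well; rest 6 h at 37 C/5% CO2; pin compounds in DMSO; incubate 18 h at 37 C; add One-Glo; wait 30 min at room temperature; measure luminescence.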

[14] = qHTS assay to identify small molecule agonists of the estrogen related receptor (ERR) signaling pathway (AID 1224820)
Method in brief: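 After 6 h plating (2,000 cells/well) and 18 h compound treatment at 37 C, ERR cells were lysed with One-Glo and luminescence read after 30 min at room temperature.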

[15] = system: estrogen-related receptor alpha (ERRalpha) with PGC-1alpha coactivator, human; test: qHTS assay to identify small molecule antagonists of the estrogen related receptor signaling pathway with the pleiotropic PPARgamma coactivator (PGC) (AID 1224821; calls by dose curve;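 note: series mostly up to about 46 µM; lower luminescence signal means antagonism of PGC/ERR signalling; nearly all actives have a fitted effect of over 50% in size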)
Method in brief: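 Luminescence from One-Glo luciferase reagent (30 min, room temperature) measured after 18 h compound treatment at 37 °C. Cells carry the PGC/ERR reporter and were seeded 6 h prior to dosing.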

[16] = qHTS assay to identify small molecule agonists of the estrogen related receptor signaling pathway with the pleiotropic PPARgamma coactivator (PGC) (AID 1224823)
Method in brief: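 Luminescence from One-Glo reagent (30 min, room temperature) was read after 18 h compound treatment at 37 C of PGC/ERR cells plated 6 h beforehand; compounds delivered in DMSO by pin tool.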

[17] = target: Nuclear receptor subfamily 1 group I member 3 (Homo sapiens) (UniProt Q14994); test: qHTS assay to identify small molecule antagonists of the constitutive androstane receptor (CAR) signaling pathway (AID 1224838); note: nearly all actives have a fitted effect of over 40% in size
Method in brief: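 Inhibition of CITCO-driven (50 nM final) CYP2B6 reporter expression is measured in HepG2 cells stably carrying hCAR. Fifteen compound concentrations are applied for 24 h at 37 C, followed by luciferase luminescence.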

[18] = target: Nuclear receptor subfamily 1 group I member 3 (Homo sapiens) (UniProt Q14994); test: qHTS assay to identify small molecule agonists of the constitutive androstane receptor (CAR) signaling pathway (AID 1224839); note: series mostly up to about 92 µM; nearly all actives have a fitted effect of over 15% in size
Method in brief: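 Stable hCAR/CYP2B6-2.2kb HepG2 line in DMEM with 10% FBS; compounds (15 concentrations) and 0.75 uM PK11195 final, 24 h at 37 C/5% CO2, then ONE-Glo luminescence after 30 min.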

[19] = qHTS assay to identify small molecule antagonists of the estrogen related receptor signaling pathway with the pleiotropic PPARgamma coactivator (PGC) from Tox21 10K library (AID 1224841; call rule not given here)
Method in brief: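 One-Glo luminescence, measured after half an hour at room temperature, quantified reporter output of PGC/ERR cells. These had been plated at 2,000 per well, incubated 6 h, dosed with compounds in DMSO, then kept 18 h at 37 C.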

[20] = qHTS assay to identify small molecule agonists of the estrogen related receptor signaling pathway with the pleiotropic PPARgamma coactivator (PGC) from Tox21 10K library (AID 1224842); note: nearly all actives have a fitted effect of over 15% in size
Method in brief: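 Luminescence from One-Glo (30 min, room temperature) measured after PGC/ERR cells had 18 h at 37 C with pinned compound (23 nL in DMSO). Cells had been seeded at 2,000 per well and pre-incubated 6 h.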

Chain of Thyrotropin receptor (Homo sapiens) (P16473 whole entry, looked up): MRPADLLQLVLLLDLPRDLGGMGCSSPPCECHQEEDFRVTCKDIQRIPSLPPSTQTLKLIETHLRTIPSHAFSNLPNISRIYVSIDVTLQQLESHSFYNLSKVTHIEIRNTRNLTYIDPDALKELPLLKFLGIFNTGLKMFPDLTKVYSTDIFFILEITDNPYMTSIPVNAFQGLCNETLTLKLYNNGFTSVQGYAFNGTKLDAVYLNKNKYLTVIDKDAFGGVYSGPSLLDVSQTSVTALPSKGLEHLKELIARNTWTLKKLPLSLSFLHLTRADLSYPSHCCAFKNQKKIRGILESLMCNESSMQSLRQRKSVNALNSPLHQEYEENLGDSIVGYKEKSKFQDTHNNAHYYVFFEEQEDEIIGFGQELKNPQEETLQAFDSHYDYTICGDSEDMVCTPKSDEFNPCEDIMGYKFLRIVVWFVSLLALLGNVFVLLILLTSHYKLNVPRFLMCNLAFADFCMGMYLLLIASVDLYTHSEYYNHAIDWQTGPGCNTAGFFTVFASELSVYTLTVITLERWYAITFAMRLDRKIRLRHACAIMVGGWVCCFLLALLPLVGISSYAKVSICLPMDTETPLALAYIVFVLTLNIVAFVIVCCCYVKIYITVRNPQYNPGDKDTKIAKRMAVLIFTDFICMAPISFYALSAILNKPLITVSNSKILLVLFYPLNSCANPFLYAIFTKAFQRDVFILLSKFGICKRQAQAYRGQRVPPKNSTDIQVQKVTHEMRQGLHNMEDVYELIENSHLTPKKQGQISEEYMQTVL
Chain of Luciferin 4-monooxygenase (Photinus pyralis) (P08659 whole entry, looked up): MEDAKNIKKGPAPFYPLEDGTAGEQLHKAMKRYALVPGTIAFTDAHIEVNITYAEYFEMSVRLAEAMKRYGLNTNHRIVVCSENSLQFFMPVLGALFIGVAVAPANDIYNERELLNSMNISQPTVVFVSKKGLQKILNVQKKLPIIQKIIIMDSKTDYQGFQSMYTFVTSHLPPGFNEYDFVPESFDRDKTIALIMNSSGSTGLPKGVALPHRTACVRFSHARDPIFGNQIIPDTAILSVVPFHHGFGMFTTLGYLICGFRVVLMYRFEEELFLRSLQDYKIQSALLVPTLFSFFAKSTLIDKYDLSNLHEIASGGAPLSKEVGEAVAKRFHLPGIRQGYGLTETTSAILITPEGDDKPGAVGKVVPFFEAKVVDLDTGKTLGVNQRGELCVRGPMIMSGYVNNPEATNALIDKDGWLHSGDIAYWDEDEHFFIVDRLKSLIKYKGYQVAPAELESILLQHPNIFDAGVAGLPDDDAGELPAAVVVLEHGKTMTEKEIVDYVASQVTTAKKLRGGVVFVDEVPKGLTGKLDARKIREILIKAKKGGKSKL
Chain of Retinoic acid receptor RXR-alpha (Homo sapiens) (P19793 whole entry, looked up): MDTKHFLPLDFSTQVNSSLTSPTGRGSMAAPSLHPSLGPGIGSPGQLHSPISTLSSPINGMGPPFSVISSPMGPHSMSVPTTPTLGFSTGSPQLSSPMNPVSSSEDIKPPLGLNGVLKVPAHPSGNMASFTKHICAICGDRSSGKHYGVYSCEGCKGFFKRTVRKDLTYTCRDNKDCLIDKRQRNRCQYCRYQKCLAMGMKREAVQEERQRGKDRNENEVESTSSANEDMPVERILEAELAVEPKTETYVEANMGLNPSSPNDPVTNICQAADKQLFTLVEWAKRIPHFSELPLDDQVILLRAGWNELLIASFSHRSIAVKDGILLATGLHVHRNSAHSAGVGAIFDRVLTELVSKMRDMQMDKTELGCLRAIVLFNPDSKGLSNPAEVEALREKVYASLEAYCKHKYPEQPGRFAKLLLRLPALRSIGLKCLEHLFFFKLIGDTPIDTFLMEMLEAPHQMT
Chain of Nuclear receptor subfamily 1 group I member 3 (Homo sapiens) (Q14994 whole entry, looked up): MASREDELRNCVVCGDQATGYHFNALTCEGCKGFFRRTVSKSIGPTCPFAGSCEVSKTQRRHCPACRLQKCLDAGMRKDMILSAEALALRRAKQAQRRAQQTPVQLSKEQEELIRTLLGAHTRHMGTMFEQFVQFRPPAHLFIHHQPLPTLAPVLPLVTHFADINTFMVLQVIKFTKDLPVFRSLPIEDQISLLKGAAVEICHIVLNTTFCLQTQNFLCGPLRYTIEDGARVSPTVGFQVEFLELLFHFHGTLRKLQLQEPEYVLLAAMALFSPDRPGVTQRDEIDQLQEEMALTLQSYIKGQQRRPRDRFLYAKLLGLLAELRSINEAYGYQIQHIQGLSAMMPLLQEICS

Compound	Potency [1]	Potency [2]	outcome [3]	Potency [4]	Potency [5]	outcome [6]	Potency [7]	Potency [8]	Potency [9]	Potency [10]	Potency [11]	Potency [12]	Potency [13]	outcome [14]	outcome [15]	outcome [16]	Potency [17]	Potency [18]	Potency [19]	Potency [20]
CC(=O)c1ccc(S(=O)(=O)NC(=O)NC2CCCCC2)cc1	inactive	inactive	inactive	inactive	inactive	inactive	inactive	inactive	inactive	inactive	inactive	inactive								
CC(C)Cc1ccc(C(C)C(=O)O)cc1 (stereo unspecified)	inactive	inactive	inactive	inactive	inactive	inactive	inactive		inactive	inactive	inactive		inactive	inactive	inactive	inactive	inactive	inactive	inactive	inactive
Nc1cccc(N)c1	inactive	inactive	inactive	inactive	inactive		inactive	inactive	inactive	inactive	inactive						inactive	inactive		
CC(C)(C)NCC(O)c1ccc(O)c(CO)c1 (stereo unspecified)	inactive	inactive	inactive	inactive	inactive	inactive	inactive	inactive	inactive	inactive	inactive	60.7 nM (active) and 37.6 nM (active)					inactive	inactive		
C[C@]12C[C@H](O)[C@H]3[C@@H](CCC4=CC(=O)CC[C@@]43C)[C@@H]1CC[C@@H]2C(=O)CO	inactive	inactive	inactive	inactive	inactive	inactive	inactive	inactive	inactive	inactive	inactive	12.2 µM (active) and inactive					inactive	inactive		
C1CNCCN1	11.3 µM (active) and inactive	inactive	inactive	inactive	inactive		inactive	inactive	inactive	inactive	inactive						inactive	inactive		
CCN1CCCC1=O	inactive	inactive	inactive	inactive	inactive		inactive	inactive	inactive	inactive	inactive						inactive	inactive		
Cc1cccc2ccccc12	inactive	inactive	inactive	inactive	inactive		inactive	inactive	inactive	inactive	inactive						inactive	inactive	inactive	inactive
NC(=O)OCC(COC(N)=O)c1ccccc1	inactive	inactive	inactive	inactive	inactive	inactive	inactive	inactive	inactive	inactive	inactive	inactive					inactive	inactive		
CN/C(=C\[N+](=O)[O-])NCCSCc1ccc(CN(C)C)o1	inactive	inactive	inactive	inactive	inactive	inactive	inactive	inactive	inactive	inactive	inactive	inactive					inactive	inactive		
NC(=O)N1c2ccccc2C=Cc2ccccc21	inactive	inactive	inactive	inactive	inactive	inactive	inactive	inactive	inactive	inactive	inactive						inactive	inactive		
O=C1CCCCCN1	inactive	inactive	inactive	inactive	inactive		inactive	inactive	inactive	inactive	inactive	inactive					inactive	inactive	inactive	inactive
O=c1cc[nH]c(=O)[nH]1	inactive	inactive	inactive	inactive	inactive		inactive	inactive	inactive	inactive	inactive	inactive					inactive	inactive	inactive	inactive
C=C(C)OC(C)=O	inactive	inactive	inactive	inactive	inactive		inactive	inactive	inactive	inactive	inactive	inactive					inactive	inactive	inactive	inactive
C=C(C)C(N)=O	inactive	inactive	inactive	inactive	inactive		inactive	inactive	inactive	inactive	inactive						inactive	inactive	inactive	inactive
NC(=O)c1ccc([N+](=O)[O-])cc1Cl	inactive	inactive	inactive	inactive	inactive		inactive	inactive	inactive	inactive	inactive	inactive					inactive	inactive		
Cc1c(N(C)CS(=O)(=O)O)c(=O)n(-c2ccccc2)n1C	inactive	inactive	inactive	inactive	inactive		inactive	inactive	inactive	inactive	inactive	inactive					inactive	inactive		
COC(=O)C1CCC(C(=O)OC)CC1 (stereo unspecified)	inactive	inactive	inactive	inactive	inactive		inactive	inactive	inactive	inactive	inactive								inactive	inactive
